The supplement of paper PMC6555819

Tests used:
Experiment in all cases: PBM binding z-score (relative to random genomic background probes); higher = stronger binding; sequences stand for … in GC…GCGATTGACAGCGTAGAATGAAGG
[1] = system: FXR:RXRa (NR concentration 270 nM, RXRa partner concentration 90 nM)
In short: (§1)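 Ligand-free nuclear receptor dimers were applied to custom Agilent 4×180K protein-binding microarrays whose double-stranded probes carried direct-repeat seeds, single-nucleotide variants, half-site ablations and random human genomic background sequences in 34-nt variable regions. Incubation lasted 1 h. Binding z-scores were computed against the random background probes from regression-normalized fluorescence.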

[2] = system: LXRa:RXRa (NR concentration 270 nM, RXRa partner concentration 90 nM)
In short: as §1

[3] = system: LXRa homodimer (NR concentration 270 nM)
In short: as §1

[4] = system: LXRb:RXRa (NR concentration 270 nM, RXRa partner concentration 90 nM)
In short: as §1

[5] = system: LXRb homodimer (NR concentration 270 nM)
In short: as §1

[6] = system: PPARa:RXRa (NR concentration 270 nM, RXRa partner concentration 90 nM)
In short: as §1

[7] = system: PPARg:RXRa (NR concentration 180 nM, RXRa partner concentration 90 nM)
In short: as §1

[8] = system: PPARg:RXRa 270nM:90nM, anti-RXR (NR concentration 270 nM, RXRa partner concentration 90 nM)
In short: as §1

[9] = system: PPARg:RXRa 30nM:10nM, anti-RXR (NR concentration 30 nM, RXRa partner concentration 10 nM)
In short: as §1

[10] = system: PPARg:RXRa 90nM:30nM, anti-RXR (NR concentration 90 nM, RXRa partner concentration 30 nM)
In short: as §1

[11] = system: PPARg:RXRa DBDmut IVT, anti-RXR (DBD mutation: RXRa K156A/R161A, NR concentration 270 nM, RXRa partner concentration 90 nM)
In short: as §1

[12] = system: PPARg:RXRa IVT, anti-PPARg (NR concentration 270 nM, RXRa partner concentration 90 nM)
In short: as §1

[13] = system: PPARg DBDmut:RXRa IVT, anti-PPARg (DBD mutation: PPARg1 K132A/R137A, NR concentration 270 nM, RXRa partner concentration 90 nM)
In short: as §1

[14] = system: PPARg DBDmut IVT, anti-PPARg (DBD mutation: PPARg1 K132A/R137A, NR concentration 270 nM)
In short: as §1

[15] = system: PPARg homodimer (NR concentration 180 nM)
In short: as §1

[16] = system: PXR:RXRa (NR concentration 270 nM, RXRa partner concentration 90 nM)
In short: as §1

[17] = system: PXR homodimer (NR concentration 270 nM)
In short: as §1

[18] = system: RARa homodimer (NR concentration 270 nM)
In short: as §1

[19] = system: RARb:RXRa (NR concentration 270 nM, RXRa partner concentration 90 nM)
In short: as §1

[20] = system: RARa:RXR (NR concentration 270 nM, RXRa partner concentration 90 nM)
In short: as §1

For CGTCCAAGGTCAAGGTGAGTGAAAGAGACTCGAA, the PBM binding z-score [1] was 7.1, the PBM binding z-score [2] was 4.92 and the PBM binding z-score [3] was 0.292. It also gave a PBM binding z-score [4] of 3.92, a PBM binding z-score [5] of 0.281 and a PBM binding z-score [6] of 5.71. For the same sequence, the PBM binding z-score [7] was 5.33, the PBM binding z-score [8] was 5.61 and the PBM binding z-score [9] was 2.05. For the same sequence, the PBM binding z-score [10] was 4.04, the PBM binding z-score [11] was 3.35 and the PBM binding z-score [12] was 3.92. For the same sequence, the PBM binding z-score [13] was 0.375, the PBM binding z-score [14] was 0.105 and the PBM binding z-score [15] was 3.6. For the same sequence, the PBM binding z-score [16] was 3.6, the PBM binding z-score [17] was 0.642 and the PBM binding z-score [18] was 1.04. It also gave a PBM binding z-score [19] of 5.22.

Work on ATATGTAGGTAACATCCGGGTCATTCAGGCTATG yielded a PBM binding z-score [1] of 1.82, a PBM binding z-score [2] of 2.79 and a PBM binding z-score [3] of 0.798. It also gave a PBM binding z-score [4] of 2.48, a PBM binding z-score [5] of 0.596 and a PBM binding z-score [6] of 4.36. It also gave a PBM binding z-score [7] of 5.15, a PBM binding z-score [8] of 4.17 and a PBM binding z-score [9] of 1.8. For the same sequence, the PBM binding z-score [10] was 3.15, the PBM binding z-score [11] was 6.71 and the PBM binding z-score [12] was 7.04. It also gave a PBM binding z-score [13] of 2.61, a PBM binding z-score [14] of 1.59 and a PBM binding z-score [15] of 1.75. The PBM binding z-score [16] was 3.14, the PBM binding z-score [17] was 2.16 and the PBM binding z-score [18] was 0.771. The PBM binding z-score [19] was 1.66.

For TTACCAAGGTTAAAGGTCGTTGATGCACGCCTTG, the PBM binding z-score [1] was 4.98, the PBM binding z-score [2] was 5.1 and the PBM binding z-score [3] was 1.51. For the same sequence, the PBM binding z-score [4] was 4.06, the PBM binding z-score [5] was 0.439 and the PBM binding z-score [6] was 5.64. For the same sequence, the PBM binding z-score [7] was 7.98, the PBM binding z-score [8] was 8.34 and the PBM binding z-score [9] was 8.79. The PBM binding z-score [10] was 8.95, the PBM binding z-score [11] was 2.09 and the PBM binding z-score [12] was 4.53. For the same sequence, the PBM binding z-score [13] was 0.805, the PBM binding z-score [14] was 0.292 and the PBM binding z-score [15] was 2.41. It also gave a PBM binding z-score [16] of 5.16, a PBM binding z-score [17] of 0.943 and a PBM binding z-score [20] of 6.63. The PBM binding z-score [18] was 0.588 and the PBM binding z-score [19] was 3.68.

In the case of AATACAGGGTCACTAGGCCCGAGTAGGTACGAAT, the PBM binding z-score [1] is reported as 6.16, the PBM binding z-score [2] is reported as 4.62 and the PBM binding z-score [3] is reported as 0.516. It also gave a PBM binding z-score [4] of 3.53, a PBM binding z-score [5] of 0.618 and a PBM binding z-score [6] of 5.37. It also gave a PBM binding z-score [7] of 6.32, a PBM binding z-score [8] of 5.26 and a PBM binding z-score [9] of 2.34. It also gave a PBM binding z-score [10] of 4.04, a PBM binding z-score [11] of 2.32 and a PBM binding z-score [12] of 4.28. It also gave a PBM binding z-score [13] of 2.04, a PBM binding z-score [14] of 0.859 and a PBM binding z-score [15] of 1.77. It also gave a PBM binding z-score [16] of 2.94, a PBM binding z-score [17] of 0.0617 and a PBM binding z-score [18] of 0.416. For the same sequence, the PBM binding z-score [19] was 4.14.

CGTCCAAGGTCAGTGAGGTCAGTGAATGCCGAGT gave a PBM binding z-score [1] of 5.29, a PBM binding z-score [2] of 4.25 and a PBM binding z-score [3] of 2.06. It also gave a PBM binding z-score [4] of 3.89, a PBM binding z-score [5] of -0.0298 and a PBM binding z-score [6] of 4.72. For the same sequence, the PBM binding z-score [7] was 3.46, the PBM binding z-score [8] was 4.07 and the PBM binding z-score [9] was 0.585. For the same sequence, the PBM binding z-score [10] was 2.61, the PBM binding z-score [11] was 3.14 and the PBM binding z-score [12] was 3.83. It also gave a PBM binding z-score [13] of -0.101, a PBM binding z-score [14] of -0.804 and a PBM binding z-score [15] of 3.15. The PBM binding z-score [16] was 5.76, the PBM binding z-score [17] was 11.8 and the PBM binding z-score [18] was 0.545. It also gave a PBM binding z-score [19] of 5.51.

TTACAAAGGTGAAAGGTCGTTGATGCACGCCTTG gave a PBM binding z-score [1] of 5.91, a PBM binding z-score [2] of 4.66 and a PBM binding z-score [3] of 0.507. The PBM binding z-score [4] was 4.08, the PBM binding z-score [5] was -0.0513 and the PBM binding z-score [6] was 6.21. For the same sequence, the PBM binding z-score [7] was 9.23, the PBM binding z-score [8] was 8.27 and the PBM binding z-score [9] was 8.34. For the same sequence, the PBM binding z-score [10] was 8.62, the PBM binding z-score [11] was 3.36 and the PBM binding z-score [12] was 5.57. It also gave a PBM binding z-score [13] of 1.51, a PBM binding z-score [14] of 1.12 and a PBM binding z-score [15] of 2.94. For the same sequence, the PBM binding z-score [16] was 5.11, the PBM binding z-score [17] was 0.77 and the PBM binding z-score [18] was 0.833. The PBM binding z-score [19] was 4.25.
